Screens as filed in PubChem BioAssay.
Rows were chosen to be rich in hits. Some 1.3% of all compounds tested hit in one or more screens of this group.
LYPLA2 inh: counter-screen for PME1 inhibitors: inhibitors of human LYPLA2 | O95372 | recombinant LYPLA2, FP-Rh probe fluorescence polarization | inhibition, % at 5.9 µM | actives 0.38% (n = 320,000);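 active = inhibition above the screen-wide mean plus 3 SD, limit set per campaign, cut at about 26% in these data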
LYPLA1 inh: counter-screen for PME1 inhibitors: inhibitors of human LYPLA1 | O75608 | recombinant LYPLA1, FP-Rh probe fluorescence polarization | inhibition, % at 5.9 µM | actives 0.16% (n = 320,000);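 active = inhibition above the mean of all tested compounds plus 3 SD, set per campaign, cut at about 14% in these data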;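 also: inhibitors block serine hydrolase probe labeling of LYPLA1 so polarization falls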
ZTA DNA inh: blocks Epstein-Barr virus ZTA, an EBNA-1 counter-screen; P03206; AID 2234; ZTA-DNA binding, fluorescence polarization; actives 0.15% (n = 320,000); inhibition, % at 11 µM; in the data active = inhibition above about 33%
PREPL inh: inhibits the human prolyl oligopeptidase-like enzyme. Q4J6C6. inhibition, % at 5.96 µM. recombinant PREPL, fluorescence polarization activity-based probe. actives 0.68% (n = 320,000); in the data active = inhibition above about 43%
Target sequence (Q4J6C6 whole entry, looked up): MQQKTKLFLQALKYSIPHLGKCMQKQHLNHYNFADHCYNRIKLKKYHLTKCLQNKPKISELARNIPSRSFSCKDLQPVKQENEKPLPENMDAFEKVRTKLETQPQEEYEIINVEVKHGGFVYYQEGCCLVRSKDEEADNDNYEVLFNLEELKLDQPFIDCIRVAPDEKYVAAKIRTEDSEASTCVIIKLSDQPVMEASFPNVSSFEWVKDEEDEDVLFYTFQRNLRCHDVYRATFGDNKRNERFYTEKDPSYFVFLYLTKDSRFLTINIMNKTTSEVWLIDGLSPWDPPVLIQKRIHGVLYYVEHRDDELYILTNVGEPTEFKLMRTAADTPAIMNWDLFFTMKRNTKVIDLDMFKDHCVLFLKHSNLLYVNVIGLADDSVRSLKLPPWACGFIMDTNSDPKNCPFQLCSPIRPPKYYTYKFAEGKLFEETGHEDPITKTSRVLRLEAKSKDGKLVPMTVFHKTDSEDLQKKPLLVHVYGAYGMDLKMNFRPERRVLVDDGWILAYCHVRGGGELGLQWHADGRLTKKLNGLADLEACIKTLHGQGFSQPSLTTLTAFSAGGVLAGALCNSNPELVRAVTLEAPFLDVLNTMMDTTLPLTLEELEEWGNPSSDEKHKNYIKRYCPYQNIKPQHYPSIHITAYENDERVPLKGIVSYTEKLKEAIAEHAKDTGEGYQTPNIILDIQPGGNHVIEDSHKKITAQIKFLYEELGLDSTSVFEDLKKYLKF
EBNA-1 inh: blocks EBNA-1 binding to DNA; EBNA-1 DNA binding, fluorescence polarization; inhibition, % at 14.8 µM; actives 0.34% (n = 300,000); AID 1950; in the data active = inhibition above about 28%
EBNA-1 inh conf: EBNA-1 (EBV) inhibition, confirmation | shares compounds with EBNA-1 inh | actives 35% (n = 830) | AID 2292 | inhibition, % at 14.8 µM | Recombinant EBNA-1 DBD, Cy5-DNA fluorescence polarization;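 active = mean inhibition across replicates above a set limit taken from the earlier primary screen, cut at about 28% in these data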
ZTA counter trip: counter-screen for EBNA-1 inhibitors: Epstein-Barr virus ZTA inhibitors, triplicate; shares compounds with EBNA-1 inh; 830 tested, under 10 active; Zta-ZRE DNA binding, Cy5 fluorescence polarization; AID 2328; inhibition, % at 11.1 µM;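 active = mean inhibition over triplicates above a set limit taken from the primary EBNA-1 screen, cut at about 37% in these data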;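 also: purified full length Zta protein with Cy5 labeled ZRE DNA probe; inhibitors lower polarization by freeing the labeled DNA probe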
Of the large screens only hits and unclear results are named; the others gave an inactive call (follow-up assays come after a bar, where shown).

CCNc1ccc(C(=O)OC(C(=O)NC(N)=O)C(C)C)cc1[N+](=O)[O-] (stereo not drawn)	EBNA-1 inh 33 | EBNA-1 inh conf inactive | ZTA counter trip inactive
CN(CC(=O)Nc1ccccc1Cl)C(=O)c1cccc(S(=O)(=O)N2CCN(c3ccc(F)cc3)CC2)c1	none
CC(C)(C)[C@@H]1C=C(C(=O)N2CCN(Cc3ccc4c(c3)OCO4)CC2)O[C@H](OCc2ccc(CO)cc2)C1	none
CN(CC(=O)NCC1CCCCC1)CC(=O)Nc1ccccc1Br	none (no result: EBNA-1 inh)
C=CCn1c(SCC(=O)NCc2ccco2)nc2sc(C)c(C)c2c1=O	EBNA-1 inh 42 | EBNA-1 inh conf inactive | ZTA counter trip inactive
COc1ccc(CNc2nc(NCc3ccc(OC)cc3)c3[nH]cnc3n2)cc1	EBNA-1 inh 39 | EBNA-1 inh conf inactive | ZTA counter trip inactive
CC[C@@H](C)[C@@H]1CN([C@@H](CN2CCC[C@H]2CN2C(N)=NC[C@H]2CC(C)C)C(C)C)C(=N)N1CCCC1CCCC1	none (no result: LYPLA2 inh, LYPLA1 inh, ZTA DNA inh, EBNA-1 inh)
Cc1nc(-c2ccccc2)nc2[nH]c(-c3ccccc3)cc(=O)c12	EBNA-1 inh 28 | EBNA-1 inh conf inactive | ZTA counter trip inactive
O=[N+]([O-])c1ccc(C[n+]2cc(-c3ccc(Cl)c(Cl)c3)n3c2CCCCC3)cc1	EBNA-1 inh 33 | EBNA-1 inh conf inactive | ZTA counter trip inactive
COc1ccc(S(=O)(=O)N2CCC(CN3C(=O)c4cccc5cccc(c45)C3=O)CC2)cc1	none
CCCN1Cc2cccc(C(=O)Nc3ccc(-c4nc5ccccc5[nH]4)cc3)c2C1=O	EBNA-1 inh 58 | EBNA-1 inh conf 51 | ZTA counter trip inactive
Cc1ccc(C2(c3ccccc3)NC(=O)N(CC(=O)N(C)C3CCS(=O)(=O)C3)C2=O)cc1C (stereo not drawn)	none (no result: EBNA-1 inh)
COCC(C)NC(=O)c1cc2c(ccc3ccccc32)oc1=O (stereo not drawn)	none
CCOC(=O)N1CCc2c(sc(NC(=O)C3COc4ccccc4O3)c2C(N)=O)C1 (stereo not drawn)	EBNA-1 inh 29 | EBNA-1 inh conf 56 | ZTA counter trip inactive
COc1ccc(N2CCN(S(=O)(=O)c3ccc(C(=O)NCc4ccco4)cc3)CC2)cc1	EBNA-1 inh 38 | EBNA-1 inh conf inactive | ZTA counter trip inactive
O=C(CCCCCn1c(=S)[nH]c2cc3c(cc2c1=O)OCO3)N1CCN(Cc2ccccc2)CC1	EBNA-1 inh 37 | EBNA-1 inh conf 69 | ZTA counter trip inactive
CCC(=O)c1ccc(OCC(=O)OC(C)C(=O)NCc2ccc3c(c2)OCO3)cc1 (stereo not drawn)	none
O=C(O)c1ccccc1Nc1ccnc(C(F)(F)F)c1	none
Cc1ccc(C(=O)Nc2nc3ccc(S(C)(=O)=O)cc3s2)cc1C	EBNA-1 inh 144 | EBNA-1 inh conf 97 | ZTA counter trip inactive
CCOC(=O)c1c(Nc2ccc(Cl)cc2)sc(/C=C2\C=Nc3ccccc32)c1O	none
Cc1ccc(C)c(NC(=O)C(Sc2nc3ccccc3c(=O)n2CC(C)C)c2ccccc2)c1 (stereo not drawn)	EBNA-1 inh 32 | EBNA-1 inh conf inactive | ZTA counter trip inactive
COc1cccc(C2CC(c3ccc(Cl)cc3)n3nc(N)nc3N2)c1 (stereo not drawn)	none
COc1ccc(/C=C/C(=O)c2c(C)nc3ccccn23)cc1	EBNA-1 inh 69 | EBNA-1 inh conf 40 | ZTA counter trip inactive
O=C(CCc1nc2sc3c(c2c(=O)[nH]1)CCCC3)Nc1ccccc1Cl	EBNA-1 inh 39 | EBNA-1 inh conf inactive | ZTA counter trip inactive
Cc1cccc(C)c1NC(=O)Cn1nnc(C(=O)Nc2ccc(F)cc2F)c1N	EBNA-1 inh 28 | EBNA-1 inh conf 29 | ZTA counter trip inactive
O=C(N/C(=C/c1cccc([N+](=O)[O-])c1)C(=O)N1CCOCC1)c1ccccc1Br	none
CCC1=NN2C(=N)/C(=C\c3ccc(SCc4ccco4)o3)C(=O)N=C2S1	none
CC[C@@]1(C(=O)OC)N[C@H](CN(C)S(=O)(=O)c2ccc(F)cc2)[C@@H]2C(=O)N(C)C(=O)[C@@H]21	none (no result: LYPLA2 inh, LYPLA1 inh, ZTA DNA inh, EBNA-1 inh)
O=S(=O)(Nc1cc(Sc2cccc3cccnc23)c(O)c2ccccc12)c1ccc(F)cc1	EBNA-1 inh 33 | EBNA-1 inh conf inactive | ZTA counter trip inactive
COc1ccc2cc(/C=N/NC(=O)c3ccc(CN(c4ccc(C)c(C)c4)S(C)(=O)=O)cc3)c(Cl)nc2c1	EBNA-1 inh 53 | EBNA-1 inh conf inactive | ZTA counter trip inactive
CCc1ccc(/C=C2/C(=O)N(c3ccccc3)C(=S)N2CC(=O)OC)s1	EBNA-1 inh 41 | EBNA-1 inh conf inactive | ZTA counter trip inactive
O=C(c1cc2c(s1)CCCCC2)N1CCN(c2ncccn2)CC1	none
CCOc1ncccc1C(=O)Nc1cc(S(=O)(=O)N(CC)CC)ccc1N1CCOCC1	none (no result: LYPLA2 inh, LYPLA1 inh, ZTA DNA inh, EBNA-1 inh)
COc1ccccc1N1CCN(C(=O)c2ccc(COc3cccc4c3OC(C)(C)C4)cc2)CC1	none
N#Cc1c2c(c(NCc3cccnc3)n3c1nc1ccccc13)CCC2	EBNA-1 inh 77 | EBNA-1 inh conf 31 | ZTA counter trip inactive
O=C(/C=C/c1cccc2ccccc12)c1ccncc1	none
O=C(CCNC(=O)c1ccc(Cl)cc1)Nc1cccc(S(=O)(=O)N2CCCCC2)c1	none (no result: EBNA-1 inh)
CCCCCCSc1cccc(-c2nc3ccc(C)cn3c2NC2CCCCC2)c1	none
COc1ccc(CNCCc2ccc(Cl)cc2)cc1OCc1ccccc1	none
CC(=O)Nc1ccc(/C=C/c2nc(-c3ccccc3O)n[nH]2)cc1	EBNA-1 inh 45 | EBNA-1 inh conf inactive | ZTA counter trip inactive
Cc1csc(=O)n1CC(=O)Nc1nc2ccccc2s1	none (no result: EBNA-1 inh)
Cc1ccc(C)c(N(CC(=O)Nc2ccc(-c3nc4ccc(C)cc4s3)cc2)S(C)(=O)=O)c1	EBNA-1 inh 36 | EBNA-1 inh conf inactive | ZTA counter trip inactive
CCc1nnc(NC(=O)CSc2ccc(-c3nc4ccc(C)cc4[nH]3)cn2)s1	EBNA-1 inh 45 | EBNA-1 inh conf inactive | ZTA counter trip inactive
Cc1nn(Cc2ccccc2)c(C)c1NC(=O)c1cc(-c2ccc3c(c2)OCO3)on1	EBNA-1 inh 42 | EBNA-1 inh conf 43 | ZTA counter trip inactive
O=S(=O)(Nc1nc(-c2ccccc2)cs1)c1cc(Cl)ccc1Cl	EBNA-1 inh 31 | EBNA-1 inh conf inactive | ZTA counter trip inactive
O=S(=O)(c1ccc2nc(-c3ccccc3)[nH]c2c1)N1CCN(c2ccc(Cl)cc2)CC1	EBNA-1 inh 37 | EBNA-1 inh conf inactive | ZTA counter trip inactive
COc1cc(/C=C/C(=O)OC(C)C(=O)Nc2c(C)n(C)n(-c3ccccc3)c2=O)ccc1OCC#N (stereo not drawn)	none
C[C@H](CO)N1C[C@H](C)[C@@H](CN(C)S(C)(=O)=O)Oc2c(NC(=O)Cc3ccccc3)cccc2C1=O	none (no result: LYPLA2 inh, LYPLA1 inh, ZTA DNA inh, EBNA-1 inh)
CCn1cc(/C=N/NC(=O)c2cc3c(ccc4ccccc43)o2)c2ccccc21	EBNA-1 inh 62 | EBNA-1 inh conf inactive | ZTA counter trip inactive
COc1ccc2oc(C(=O)Nc3nccs3)c(C)c2c1	EBNA-1 inh 29 | EBNA-1 inh conf 55 | ZTA counter trip inactive
C=CCn1c(=NC(=O)c2cc(-c3cccs3)nc3ccccc23)sc2cc(S(N)(=O)=O)ccc21	EBNA-1 inh 29 | EBNA-1 inh conf inactive | ZTA counter trip inactive
CCOc1ccc2oc(C(=O)Nc3nccs3)c(C)c2c1	none (no result: LYPLA2 inh, LYPLA1 inh, ZTA DNA inh, EBNA-1 inh)
